# Most compounds without a hit are left out; they make up all but 21% or so of the library.
# Pf growth 48h – Primary qHTS for delayed death inhibitors of the malarial parasite plastid, 48 hour incubation; P. falciparum luciferase growth in erythrocytes, 48 h; 310,000 compounds, 5.9% hits; Potency, µM (doses to about 28.7 µM), for the others: at the top dose activity change, negative = inhibition, usual class: inhibitors; note: potency is the fitted concentration of half-maximal effect; % is set by controls: 0 for no effect and ±100 for the full control effect
#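 Growth was read as firefly luciferase luminescence after a 48 h, 37 C, 5% CO2 exposure of compounds to reporter-bearing P. falciparum cultures (0.1% parasitemia, 2% hematocrit final) in Albumax-supplemented RPMI 1640.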
# HCV inh – qHTS Assay for Inhibitors of Hepatitis C Virus (HCV); AID 651820, 2012; 340,000 compounds, 3.4% hits; Huh7.5.1 HCVcc-Cre infection, luciferase reporter, 44 h; Potency, µM (top dose mostly 41.8 µM), for inactives: at the top dose activity change, negative = inhibition, usual class: inhibitors; note: potency is the fitted concentration of half-maximal effect; % is set by controls: 0 for no effect and ±100 for the full control effect
#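 1,000 cells/well; 4 h culture; + compound; + HCVcc-Cre (~0.5 moi); 44 h; luciferase substrate, RT 15 min; read 15 sec.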
# HCMV antiviral – qHTS Assay for inhibitors of the human cytomegalovirus (HCMV); 410,000 compounds, 4.5% hits; HFF cells, HCMV-luciferase reporter, 72 h; hits give low values; activity change, negative = inhibition, % at 57.5 µM; in the data active = activity change below about -60%; inconclusive = no clear call, values can overlap the other calls; inactive = above about -39%; note: % is set by controls: 0 for no effect and ±100 for the full control effect
#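 Human foreskin fibroblasts infected with luciferase-reporter HCMV at MOI 1 PFU/cell, compounds at two doses. Luciferase measured 72 h post infection; normalized to buffer-only basal and Salinomycin (10uM) controls.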
# Shiga inhibitor – A qHTS for Small Molecule Inhibitors of Shiga Toxin; Vero cells, Shiga toxin protein synthesis inhibition reporter; inhibition, % at 38.7 µM; 290,000 compounds, 9.2% hits; AID 2315, 2010; in the data active = inhibition mostly above about 28%, no sharp cut-off; inactive = mostly below about 43%; note: 0% is about no effect
# Pf growth 96h – Primary qHTS for delayed death inhibitors of the malarial parasite plastid, 96 hour incubation; 320,000 compounds, 6.9% hits; P. falciparum luciferase reporter growth, 96 h; Potency, µM (series often up to 28.7 µM), inactives show top-dose activity change, negative = inhibition, hits mostly inhibitors; AID 504834, 2011; note: potency is the fitted concentration of half-maximal effect; % is set by controls: 0 for no effect and ±100 for the full control effect
#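 Compounds incubated with erythrocytes infected by luciferase-expressing P. falciparum (2% hematocrit, 0.05% parasitemia final) for 96 hours, 37 C in 5% CO2. Growth inhibition scored as decreased luciferase luminescence.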
# Cycloheximide cs – Cycloheximide Counterscreen for Small Molecule Inhibitors of Shiga Toxin | cell reporter, cycloheximide protein synthesis inhibition counterscreen | max response, % | 300,000 compounds, 12% hits; in the data active = max response mostly above about 13%, no sharp cut-off; inactive = mostly below about 14%; note: read at 38.3 µM for the half of the compounds with a filed dose; 0% is about no effect
# Active calls of the source: *; u = inconclusive; x = no result shown. Unless noted, calls come from the whole dose curve; as a rule, active = well fitted inhibition curve with a large enough effect; inconclusive = small, poorly fitted or top-dose-only effect, or another doubt; inactive = no such curve, though single readings can be large or run the other way.
SMILES,Pf growth 48h,HCV inh,HCMV antiviral,Shiga inhibitor,Pf growth 96h,Cycloheximide cs
CC(=O)Nc1cc(-c2ccc(N3CCN(C)CC3)cc2)cn2c(-c3ccccc3)cnc12,x,x,-60*,x,x,x
Cc1ccc(C(NC(=O)N2CCOCC2)=C(Cl)Cl)cc1F,3%,10µM*,-69*,15,x,5
CCCn1cnc2sc(C(N)=O)c(C)c2c1=O,x,1%,11,24,0%,7
CCN(CC)CCOC(=O)c1ccc(NC(=O)c2cc3c(=O)n(CC)c4ccccc4c3s2)cc1,x,x,7,x,x,x
N#Cc1ccsc1NC(=O)c1cccc(-n2cnnn2)c1,15%,u,-24,26,-5%,10*
OCCNc1nc(Nc2ccccc2)nc2ccccc12,u,u,4,22,46%,7
CC1=C(C(=O)OC2CCCCC2)C(c2cccc([N+](=O)[O-])c2)NC(=O)N1 (stereo not given),-7%,11µM*,-2,-1,0%,-2
O=C(COc1ccc(F)cc1)OCc1cc(=O)n2nc(C3CC3)sc2n1,x,x,-1,x,x,x
CN(CC(=O)Nc1cccc(F)c1)C(=O)c1ccc(N2CCCC2)c([N+](=O)[O-])c1,5%,u,-61*,x,17%,x
COc1ccc(C(C(=O)Nc2ccc(C(C)C)cc2)N(C)C(=O)Cc2cccs2)cc1 (stereo not given),x,x,51,x,x,x
O=[N+]([O-])c1ccc(CN2CCC(Cc3ccccc3)CC2)cc1,u,-3%,-10,-6,u,-2
CO/N=C/CC(=O)c1ccc(-c2ccccc2)cc1,6%,23%,2,70,15%,18*
CC(=O)OCC(NC(=O)C(CCCCNC(=O)OCc1ccccc1)NC(=O)OC(C)(C)C)C1OC(n2cc(F)c(=O)[nH]c2=O)C(OC(C)=O)C1OC(C)=O (stereo not given),x,x,x,-4,x,-3
Cc1nnc(SCC(=O)NCC2CCCO2)n1Cc1ccccc1 (stereo not given),x,9%,-27,x,x,x
CCN1C(=NCCc2c[nH]c3ccccc23)N[C@@H](c2ccccc2)[C@H](C(=O)OC)[C@H]1C,u,u,67,-9,-1%,-1
Nc1nonc1-c1noc(-c2ccccc2)n1,62%,15%,51,57*,38%,42*
COc1ccc2nc(NC(=O)CSc3nnc(-c4ccoc4C)n3C)sc2c1,40%,-15%,34,80*,-36%,46*
CCN(CC)CCC[C@H](C)Nc1c2ccc(Cl)cc2nc2ccc(OC)cc12,0.038µM*,x,x,x,0.095µM*,x
O=C(CN(CC1CCCO1)S(=O)(=O)c1ccc(S(=O)(=O)NCC2CCCO2)cc1)Nc1ccccc1 (stereo not given),-15%,u,-7,-8,-13%,11
CC(OC(=O)c1ncc(Cl)c(Cl)c1Cl)C(=O)NC1(C#N)CCCCC1 (stereo not given),61%,u,-36,x,49%,x
COc1ccc(CCNC(=O)/C=C/c2ccc3ccccc3n2)cc1OC,u,u,-100*,45,8.3µM*,14*
CC1CCN(CCc2nc3cc(NC(=O)COc4ccccc4)ccc3n2C)CC1,u,-15%,u,7,u,6
CC(=O)C1=C(C)NC(SCC(=O)c2cc(Cl)ccc2Cl)=C(C#N)C1c1ccco1 (stereo not given),9.3µM*,u,-27,-5,9.3µM*,1
COc1ccc(CCNC(=O)COC(=O)Cn2cnc3c2c(=O)n(C)c(=O)n3C)cc1,-17%,21%,74,x,u,x
Cc1cccc(C)c1NC(=O)C1(C)CCC(=O)N1CCc1c[nH]c2ccccc12 (stereo not given),x,x,5,x,x,x
SMILES,Pf growth 48h,HCV inh,HCMV antiviral,Shiga inhibitor,Pf growth 96h,Cycloheximide cs
CN=C1SC(C(=O)Nc2ccccc2Cl)CC(=O)N1c1ccc(OC(F)(F)Cl)cc1 (stereo not given),10µM*,12%,40,-16,0%,-2
COc1c(C(=O)NNC(=O)c2ccccc2)csc1Br,140%,-25%,91,48*,169%,35*
CC1CCc2c(sc(NC(=O)C3=COCCO3)c2C(N)=O)C1 (stereo not given),129%,u,7,x,177%,x
CCN(CC)CCCNC(=O)c1c2c(nc3ccccc13)C(=O)N(C1CCCCC1)C2,x,x,-3,x,x,x
Cc1ccc(S(=O)(=O)n2nccc2-c2c(-c3ccc(Cl)cc3)noc2C)cc1,0.66µM*,14µM*,-96*,-3,0.37µM*,-1
COc1ccccc1NC(=O)c1sc2cccc(Cl)c2c1Cl,x,x,-40,x,x,x
CCCSc1nc2c(c(=O)[nH]1)C(c1ccc(F)cc1F)CC(=O)N2 (stereo not given),x,x,2,x,x,x
Cc1ccc(C(=O)Nc2ccc3c(c2)OCCO3)c(Cl)c1,154%,-16%,u,4,32%,-2
COC(=O)c1sc2nc(CSc3nc4ccc(C)cc4[nH]3)[nH]c(=O)c2c1C,x,13%,u,-6,u,-5
Nc1nc(Nc2ccccc2F)nc(N2CCOCC2)c1[N+](=O)[O-],0%,-16%,0,20,-13%,9
COCCCn1c(C2CCCCC2)nc2oc3cc(OC)ccc3c(=O)c2c1=O,u,3%,-36,22,0.93µM*,-2
COC(=O)c1cc2oc(C)cc2n1Cc1ccc(C)cc1,x,x,-5,x,x,x
CCOc1ccc(NC(=O)c2cnsn2)cc1,17%,4%,73,55*,x,30*
O=C(NNC(=O)C1C2C=CC(C2)C1C(=O)O)c1cc(Cl)ccc1O (stereo not given),10%,0%,u,21,-14%,19*
O=C(Nc1ccc(Oc2cccnc2)cc1)C1CCN(Cc2cc(Cl)ccc2O)CC1,1.3µM*,u,-83*,23,u,10
Cc1ccc(N(C)S(=O)(=O)c2cccc(C(=O)Nc3nc4ccccc4[nH]3)c2)cc1,12µM*,11µM*,-87*,39*,u,36*
CC(=O)c1cccc(NC(=O)NC2CCCc3ccccc32)c1 (stereo not given),17%,u,-70*,17,u,0
CCCCc1nn2c(=O)cc(COC(=O)CNC(=O)COc3ccc(C)cc3)nc2s1,x,x,1,x,x,x
O=C1CCCC/C1=C/NCc1ccc(F)cc1,14%,4%,-11,-5,19%,2
CC(C)c1ccc(-c2nc(C(N)=O)c3c(n2)n(-c2ccc4c(c2)OCO4)c(=O)n3C)cc1,x,x,15,x,x,x

# From PubChem
